Experimental data as given in the supplement of paper PMC11417369.
± gives the standard deviation of the averaged measurements. The full ranking holds about 25,000 sequences; the median of “ln(normalized median fluorescence intensity)” is about 7.9, and the highest 2% start at about 11. The full list was thinned out, with the highest values kept by preference.

test system: PfAP2-I AP2 domain 3 (GST-tagged); test: gcPBM binding intensity (ln(normalized median fluorescence intensity)); higher = stronger DNA binding
In short: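 The binding buffer was 1× PBS containing 1% milk, 0.2 mg/ml BSA, 0.5% salmon testes DNA and 0.03% Triton X-100. In it, GST-tagged P. falciparum DNA-binding domains expressed in E. coli were applied for 1 h to an Agilent 4 × 180k array of primer-extended double-stranded 36-bp intergenic genomic probes plus negative controls. Binding intensity, read with Alexa488 anti-GST antibody and a 488 nm scan, is the highest Masliner-normalised natural-log median intensity across replicate spots of either probe orientation.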

Sequence | gcPBM binding intensity (ln)
CTATATTTCGTTGGACGTACAAATGTGATAATTAGG [XGTACX_site3232] | 8.06 ± 0.46
AAATATTTATAAATTGCACACAAATAATAACATTAT [CACACA_site8737] | 8.47 ± 0.099
TATGCAATAAAATATACACACAATATACTTATATAT [CACACA_site7691] | 7.87 ± 0.4
ATTTATATGCACCATTGTACGTTTTATAAAGTTTGG [XGTACX_site3755] | 11.6 ± 0.83
TATGTTTGTGTATATATTTATTTTTATGTAATTATA [GTGCAC_negctrl_site219] | 7.75 ± 0.45
ATATATACATATAAATGTACATAATTATTATGCACA [XGTACX_site1261] | 11.3 ± 0.82
TGTGTATATAAATAATGTACATATATATTTTTTTAT [XGTACX_site7341] | 7.79 ± 0.22
TTTTTTTTTTTTGAAGTGCATTACTTTTTTTGTATT [GTGCAC_site9811] | 11 ± 0.44
AATATAATATAATGCACACATAAACAAAAAAAAAAA [CACACA_site783] | 11.2 ± 1
ATATAAAACTAATTTCTTTTTCTCCTTTTATTTTGT [CACACA_negctrl_site1251] | 7.8 ± 0.59
TATATGAACTTATATACACACCATTTTTGTAAATCT [CACACA_site4547] | 7.62 ± 0.54
TTTTTTAAATTGGTAGTGCAATATGATTGAACAAAA [GTGCAC_site9715] | 10.9 ± 0.79
TATATTATTTATTTTTGTACATATTATGAATGAATA [XGTACX_site3971] | 7.73 ± 0.33
AGATAAAATATATATGCACACACATATATATTTCAT [CACACA_site9183] | 9.255 ± 0.007
AAAATTATGCAGTAGGTGCAATACCCTCGGCTTTTT [GTGCAC_site9556] | 11.1 ± 0.64
ATAAAGGAATTTTATACACACAACATATATATATAT [CACACA_site2861] | 9.45 ± 0.6
TATAATGTATGTAGTGCACACCTCTATAATATATTA [CACACA_site8560] | 10.9 ± 0.64
TATTTTTTTTGTTAGGTGCATTTACATTTATTTTTA | 10.8 ± 0.61
AACAATATGGATGTATGTACACATATAGAACGTTAT [XGTACX_site7142] | 7.91 ± 0.72
AATATAAATAAAAACACACACAATGGTACATATATA [CACACA_site3671] | 7.84 ± 0.54
TAAGTAATAGTTTGTGCACACTCAAGTATATCATAT [CACACA_site4035] | 10.8 ± 0.28
TATATTTCAGGGGGGAGTACAAATTTTTTTATATAA [XGTACX_site1600] | 11 ± 0.52
AAATCCATATAGGATTGTACATATATTATATATATA [XGTACX_site8818] | 8.46 ± 0.39

Sequence | gcPBM binding intensity (ln)
AAAAATATAATATAATGTACACAAAAAAAAAAAATC [XGTACX_site1427] | 7.93 ± 0.52
TATATATATATATATGTGCACTGGACATATTTTTAT [GTGCAC_site9721] | 10.09 ± 0.099
ATATATTTATTTTGTGCACACAACGCAAACCTTTTA [CACACA_site3508] | 10.98 ± 0.092
AAATAGTTGTTAAAGGTGCACAATATGGATATAAGA | 11.5 ± 0.38
AATATTCAATATAAAGTGCATTATTGTGCCCCTAAT | 11.3 ± 0.64
ATAAAATATCAATACCGTACACAAGCAGGTAAAATA [XGTACX_site3719] | 7.82 ± 0.8
ATATATATATATATTTGTACATAATATATATATGCA [XGTACX_site1795] | 9.28 ± 0.48
TCTACAATTATAATTACACACTATAAAAAAGAAAGA [CACACA_site2984] | 7.96 ± 0.35
TCTTTTTTCATATTTTCACACATGTCTTTATATTTA [CACACA_site6025] | 8.28 ± 0.65
ACTCAAACCTTTAGAGTGCAAAAAAAAAAAAAAAAA [GTGCAC_site9952] | 10 ± 0.21
AATAATACATCCTTAGTGCAGAAATAAAAATTAAGC [GTGCAC_site9955] | 9.76 ± 0.24
CACAAAATAAATTAAACACACAACATCATAGATGTA [CACACA_site4619] | 7.21 ± 0.54
ATATATATATAATTTGTACACACAAATATGCATATA [CACACA_site9136] | 9.18 ± 0.24
ATATATTAAAAGGATTAGGAAAAAATATGATTTATC [TGCATGCA_negctrl_site405] | 7.55 ± 0.78
TATATTTAGAGAGAGACACACAAAGGGACTTACACA [CACACA_site2545] | 7.82 ± 0.71
AAAATAAATAAAAAAAGTACATATATAATTTATAAA [XGTACX_site2411] | 7.75 ± 0.39
TTAAAAAAATATAATACACACCAAAAATATGCACAT [CACACA_site5209] | 9.6 ± 0.43
AAAATATAATATAATGCACACATAAAAAAAAAATCA [CACACA_site7922] | 10.8 ± 0.64
ATACATACATATGTATGTACGTATGTATGTATGTAT [XGTACX_site3853] | 8 ± 0.2
ATTTCCTTTTGTTTCAGTACATAATTTTTTTTTTTT [XGTACX_site4842] | 7.88 ± 0.62
TTTAACTTTTATATAACACACATATTGTAATTATGT [CACACA_site6486] | 7.92 ± 0.33
ATTTAATTTTCATGATGTACTATAGTTTAATGCACA [XGTACX_site1624] | 11.6 ± 1.1
TATATATTAAAAATAGTGCAAAATAATATATATATA [GTGCAC_site9716] | 10.78 ± 0.021

Sequence | gcPBM binding intensity (ln)
AATATTTATAAATTTACACACACACCGGTGAACATA [CACACA_site8579] | 7.79 ± 0.57
AAGTTTAAAATCTTTGCACACATATAAATAAATATA [CACACA_site2554] | 8.94 ± 0.12
AATAATAAAAATATTGTGCACTTGTATATTTATTAT [GTGCAC_site9963] | 11 ± 0.11
AATATATTTTTATATTGTACAAAAGAAAAAAAATAT [XGTACX_site1689] | 8.05 ± 0.48
AAGTATTTTTTTACATGTACATATATATATATATAT [XGTACX_site5065] | 9.4 ± 0.56
ATATAATATTTATATGCACACTTTTCTATATATAAG [CACACA_site6100] | 9.77 ± 0.15
AATAATAATATATGTAGTACACATTTCCATTATGTT [XGTACX_site3708] | 7.75 ± 0.27
TTATTTTTCTTTATTGGTACACACGAAAAAAAAATT [XGTACX_site6482] | 8.03 ± 0.3
CATTATTATGATAGTTGTACAATTTTTATAAAAAAT [XGTACX_site4411] | 7.93 ± 0.35
ATATATATATATAATGCACACATTATGAATTATGTA [CACACA_site3384] | 11.3 ± 0.26
GTTCATAAATTAAACACACACACACCCCTGGATACC [CACACA_site3331] | 9.115 ± 0.021
ATAAAATAAAACAACACACACGAATGTATAAATATA [CACACA_site4643] | 7.66 ± 0.66
ATATTGAAATTAAAAAAATATATGAACAAATGATGA [CACACA_negctrl_site602] | 7.69 ± 0.59
AAATTTGGCAAACACACACACACACCCACAGAGACA [CACACA_site4490] | 8.305 ± 0.021
ACAAAACGAACATACGCATGTGTGTACATTAATATA [TGCATGCA_site922] | 8.14 ± 0.099
TTTTAGCTATTTTAATATAATGAAGCAAAAAATAAA [TGCATGCA_negctrl_site576] | 7.82 ± 0.085
ATTATTTAAATGGATGCACACATGCATTAAATAAAA [CACACA_site5831] | 8.99 ± 0.82
AAACACACACACAAATGTACATATATATATATATTT [XGTACX_site5090] | 7.92 ± 0.51
TGTAAATTATAACGTGCACACATATTTAAAATGAAA [CACACA_site8915] | 11.2 ± 0.15
AAATAAATAAATAGAGTGCATATATATATATATTTT | 10.01 ± 0.042
TTACAAAAATGTGGTTGTACACAAACAAAAAAAATA [XGTACX_site8506] | 8.35 ± 0.29
GTACATTATATATATACACACATACATAATAAAGAA [CACACA_site5528] | 8.12 ± 0.23
AAATTATTATCGTTAATATGTATATATGTGCCAAGT [TGCATGCA_negctrl_site557] | 8.06 ± 0.44

Sequence | gcPBM binding intensity (ln)
ATTATCAATATGAAGGTGCATTTAAATAATATTTAC | 11.3 ± 0.7
TAAATATTTTTAGATGCATGCAATAATTACCCAAAG [TGCATGCA_site636] | 8.15 ± 0.78
ATTACACATATAGTAGTGCAATAACTCCAAAAAAAA | 11.4 ± 0.6
ATTAATTTTATATATGCACACAAAATATGTTCATAT [CACACA_site9350] | 9.13 ± 0.099
ATTTATATATATGTATGTACGTATGTGTGTATATGT [XGTACX_site7587] | 8.55 ± 0.27
TATCAAAATAAATGCACACAAATTGCACATATCTAT [CACACA_site1097] | 10.3 ± 0.11
TTCTTTATTTTTTCTACACACATTAGATATTCAAAG [CACACA_site7624] | 8.02 ± 0.53
TCTTTCAATATTAATGCATGTTAATAATAAATTTTA [TGCATGCA_site448] | 7.96 ± 0.57
TAGTGATATAATTATGTGCACTTAATACAGGTCGAT | 10.9 ± 0.3
GTTTATATGTTCATAGTGCATATATGTTGATTTATT | 10.2 ± 0.33
AATATTTTTTTATAAACACACATATATATAAATATA [CACACA_site3524] | 7.89 ± 0.33
TTTTTATTTTTTGTCTGTACATATATAAATTTATTA [XGTACX_site1525] | 7.88 ± 0.47
GTATTTAGATGATTAACACACATATGTGTATTAATA [CACACA_site6733] | 7.92 ± 0.41
TTATAAAATATTTATGCATGTGAAGAATATTATAAA [TGCATGCA_site1047] | 8.42 ± 0.34
ATCAACATTATGGTTAGTACTTAGTGAATTGTTAAT [XGTACX_site4926] | 7.63 ± 0.59
CATGAATATTTTAATGTGCACATTTATCATTATATG | 9.5 ± 0.21
TATATATATATATTCACACATAAATATATGCACCCA [CACACA_site4263] | 11.1 ± 0.68
AATATATATAAAAAAGTGCATTAGGATAACCATATA [GTGCAC_site9590] | 11.2 ± 0.57
TTTTAAATACTTTATTGTACATTATATATATATATA [XGTACX_site7021] | 8.88 ± 0.042
TTATAAAAAAAAAAAAAAAAGAAAATGAATTCACGA [CACACA_negctrl_site1248] | 8.19 ± 0.3
AAAATTAAAATATCACGTACGAAGAAAAAATTAAGA [XGTACX_site6437] | 7.86 ± 0.54
AAAGTATATAGGATACGTACATACATAAATAAATAA [XGTACX_site8216] | 7.84 ± 0.73
